{"source": "ChEMBL document CHEMBL4513216", "about": "“Probing the Open Global Health Chemical Diversity Library for Multistage-Active Starting Points for Next-Generation Antimalarials” (ACS Infect Dis, 2020)", "note": "The campaign covered roughly 69,000 compounds. About 8,600 (12%) showed an effect of 50% or more. The list comes from a sample in which strong results are over-represented; it also holds similar structures and randomly drawn compounds."}
{"tested_on": "Plasmodium berghei", "test": "Screen against P. berghei liver stage (PbLuc), transformed with Luciferase, at 10uM", "type": "functional, HepG2", "conditions": "tested at 10 uM", "units": {"INHIBITION": "%"}}
{"compound": "Oc1nnc(-c2cccs2)c2sc(N3CCCC3)nc12", "INHIBITION": 47.7}
{"compound": "COc1cc(F)ccc1C(C(=O)O)N(C)Cc1ccon1", "note": "(centres undefined)", "INHIBITION": -66.4}
{"compound": "COc1cccc(S(=O)(=O)CCN2CCCCC2)c1", "INHIBITION": -11.1}
{"compound": "Cc1ncc(-c2ccnc(N[C@@H](C)CO)n2)c(C2CCCCC2)n1", "INHIBITION": 47.1}
{"compound": "Cc1ccc(CNC(C)c2ccc(OCC(=O)NC3CC3)cc2)o1", "note": "(centres undefined)", "INHIBITION": 40}
{"compound": "CNC(=O)c1cc(C)ccc1NCc1cn2cc(C)ccc2n1", "INHIBITION": 29.6}
{"compound": "OC1(Cn2ccc3ccncc32)CCN(Cc2ccccn2)CC1", "INHIBITION": 37}
{"compound": "Cc1ccoc1C(=O)NCCOc1ncc(Cl)cc1Cl", "INHIBITION": 52}
{"compound": "CCCn1cc(S(=O)(=O)N[C@H]2CN(CC(N)=O)C[C@@H]2C2CC2)cn1", "INHIBITION": 37.7}
{"compound": "CCCn1nc2c(cc1=O)CN(Cc1nc(-c3ccco3)no1)CC2", "INHIBITION": 20.8}
{"compound": "CC1CCN(CC(O)CN2CCn3c(nnc3C3CC3)C2)CC1", "note": "(centres undefined)", "INHIBITION": 12.3}
{"compound": "CN1CCCN(c2nc(C3CCCC3)nc3c2cnn3C)CC1", "INHIBITION": 26.4}
{"compound": "CC(C)CC(CO)NS(=O)(=O)Cc1ccon1", "note": "(centres undefined)", "INHIBITION": 23.8}
{"compound": "CC(C)(C)n1cc(C(=O)O)c(-c2ccc(F)cc2F)n1", "INHIBITION": 68.3}
{"compound": "COc1cccc(OCc2cc(C(=O)NC[C@@H]3CCCN3)n[nH]2)c1", "INHIBITION": 14.9}
{"compound": "Cc1cc(-c2cnc(N3CCNC(=O)C3)nc2-c2ccc(C)o2)on1", "INHIBITION": 35.8}
{"compound": "Cc1nc(COCc2cnc3n2CCN(C(=O)C2CC2)C3C)cs1", "note": "(centres undefined)", "INHIBITION": 33}
{"compound": "Cc1nc(C(=O)N2CCOC(c3nc(C(C)C)n[nH]3)C2)c[nH]1", "note": "(centres undefined)", "INHIBITION": -16}
{"compound": "CCC1CN(C)c2ccccc2CN1C(=O)c1c[nH]c(=O)cc1C", "note": "(centres undefined)", "INHIBITION": 28.7}
{"compound": "CN1CCCN(C(=O)c2csc3nc(-c4ccc(Cl)cc4)cn23)CC1", "INHIBITION": 43.6}
{"compound": "c1cc(CN2CCc3c(nnn3CC3CC3)C2COCC2CC2)co1", "note": "(centres undefined)", "INHIBITION": 27.4}
{"compound": "CCOc1c(F)cccc1C(=O)N(C)CCn1cccn1", "INHIBITION": -27.6}
{"compound": "COc1ccc(NC(=O)N(CC2CCOC2)C2CC2)cn1", "note": "(centres undefined)", "INHIBITION": 12.85}
{"compound": "COC(=O)CCC(=O)N1CCc2nc(C(=O)N3CCOCC3)sc2CC1", "INHIBITION": -4.99}
{"compound": "O=S(=O)(NCCCn1cncn1)c1ccc2c(c1)CCC2", "INHIBITION": -58.1}
{"compound": "CN1CC2(CCN(C(=O)c3ccc4c(=O)n(C)cnc4c3)CC2)CC1=O", "INHIBITION": 32.5}
{"compound": "O=C(Cc1ccc2c(c1)CCCC2)N[C@@H]1CC[C@@H](n2ccnc2)[C@@H]1O", "INHIBITION": 64.9}
{"compound": "N[C@@H]1c2ccccc2C2(CCN(C(=O)c3ccc(Cl)cn3)CC2)[C@H]1O", "INHIBITION": 37.1}
{"compound": "CCC1CN(C(=O)CN2CCN(c3nccc(OC)n3)CC2)CCO1", "note": "(centres undefined)", "INHIBITION": -28.4}
{"compound": "CN(C)S(=O)(=O)N1CC[C@]2(C[C@@H](OCc3ccccn3)CO2)C1", "INHIBITION": 39.4}
{"compound": "CNC(=O)CCCNCc1c(C)nn(C)c1N(C)C", "INHIBITION": 14.7}
{"compound": "CCN(CCNS(=O)(=O)C1CCOCC1)C(=O)OC(C)(C)C", "INHIBITION": -21.2}
{"compound": "CCN1CC[C@@]2(C(=O)N3CCOCC3)CCN(C(=O)NC)CC[C@@H]12", "INHIBITION": -19.6}
{"compound": "Cc1cc(=O)n(CCNS(=O)(=O)c2ccccc2)cn1", "INHIBITION": 31.3}
{"compound": "COCCNC(=O)c1sccc1N(C)S(=O)(=O)c1ccc(Cl)cc1", "INHIBITION": 51.6}
{"compound": "CC(C)NC(=O)N1CCN(CC2CC2)c2ncccc2C1", "INHIBITION": 30.3}
{"compound": "CN1CC(=O)N(c2ccsc2)CC12CCN(C(=O)Nc1ccccc1)C2", "note": "(centres undefined)", "INHIBITION": 1.94}
{"compound": "CCCC(=O)NCc1cccc(C(=O)OC)c1", "INHIBITION": 51.4}
{"compound": "Cc1ccc(C(=O)Nc2ccc(N(C)C)cn2)n1C", "INHIBITION": -75.9}
{"compound": "Cc1cc(C2CCCN2Cc2nc3c(cnn3C)c(=O)[nH]2)on1", "note": "(centres undefined)", "INHIBITION": 27.6}
{"compound": "Cc1nc(C)n(CC2CN(Cc3nc4ccccc4s3)CCO2)n1", "note": "(centres undefined)", "INHIBITION": 92.3}
{"compound": "CNC(=O)CC1c2cccnc2C(=O)N1Cc1ccccc1", "note": "(centres undefined)", "INHIBITION": 19.2}
{"compound": "CN(C)Cc1ccccc1CN(C)c1ncnc2[nH]ccc12", "INHIBITION": 52.2}
{"compound": "O=C1N(c2cncnc2)CCC12CCCN(Cc1ccccn1)C2", "note": "(centres undefined)", "INHIBITION": -11.5}
{"compound": "CC(=O)N1CCCC2(C1)CN(C(=O)c1ccncc1)CCO2", "note": "(centres undefined)", "INHIBITION": 27.6}
{"compound": "COCCN1CCN(CC2CCCCO2)CC1", "note": "(centres undefined)", "INHIBITION": 51.7}
{"compound": "CN(C)C(=O)CN1CCO[C@H]2CN(Cc3ccoc3)C[C@H]21", "INHIBITION": 31.2}
{"compound": "CCN(Cc1cccc(F)c1)Cn1nc(C)c2c(C)onc2c1=O", "INHIBITION": 11.4}
{"compound": "CC(C)CN1CC(O)CN(C(=O)c2cccc(C(F)(F)F)c2)CC1=O", "note": "(centres undefined)", "INHIBITION": 45.7}
{"compound": "O=C(CC1C=CCC1)Nc1ncn(CC(=O)N2CCCCCC2)n1", "note": "(centres undefined)", "INHIBITION": 50.6}
{"compound": "CC(C)NC(=O)N1CCCC2(CCN(c3ccsc3)C2=O)C1", "note": "(centres undefined)", "INHIBITION": -4.82}
{"compound": "CN(C)CC(=O)N1CCCC2(CCN(c3ccccc3)C2=O)C1", "note": "(centres undefined)", "INHIBITION": -4.82}
{"compound": "COc1ccc(C)cc1CC(=O)NC(CC(=O)O)c1ccc(F)cc1", "note": "(centres undefined)", "INHIBITION": 58.3}
{"compound": "Cc1cc(NCCCNS(C)(=O)=O)nc2ccccc12", "INHIBITION": 62}
{"compound": "CCCNC(=O)c1ccc(NC(=O)c2cccc(OCC)c2)cc1", "INHIBITION": 23.5}
{"compound": "CCN1Cc2c(C(=O)NC(C)C(C)C)ncn2-c2ccccc2S1(=O)=O", "note": "(centres undefined)", "INHIBITION": 29.9}
{"compound": "Cn1ccnc1CN1CCN2C[C@H](OCc3ccccc3)C[C@H]2C1", "INHIBITION": -25.2}
{"compound": "Cc1cc(N2CCCC(c3nncn3C3CC3)C2)ncn1", "note": "(centres undefined)", "INHIBITION": 53.5}
{"compound": "CO[C@@H]1CC[C@H]2[C@H]1OCCN2C(=O)COc1ccc(F)cc1", "INHIBITION": 29.6}
